# Assay results published in publication PMC10726135, “HNF4α isoforms regulate the circadian balance between carbohydrate and lipid metabolism in the liver”.
# Over roughly 18,000 sequences, “log2 normalized intensity” has its median near 0.39; the highest 2% begin near 6.6. The sample holds the highest values, similar sequences and a random draw of the others, so the mix is not that of the screen.
# Target: T1, HNF4alpha2 (COS-7 nuclear extract) (Homo sapiens, UniProt P41235 1-474)
# T1 sequence: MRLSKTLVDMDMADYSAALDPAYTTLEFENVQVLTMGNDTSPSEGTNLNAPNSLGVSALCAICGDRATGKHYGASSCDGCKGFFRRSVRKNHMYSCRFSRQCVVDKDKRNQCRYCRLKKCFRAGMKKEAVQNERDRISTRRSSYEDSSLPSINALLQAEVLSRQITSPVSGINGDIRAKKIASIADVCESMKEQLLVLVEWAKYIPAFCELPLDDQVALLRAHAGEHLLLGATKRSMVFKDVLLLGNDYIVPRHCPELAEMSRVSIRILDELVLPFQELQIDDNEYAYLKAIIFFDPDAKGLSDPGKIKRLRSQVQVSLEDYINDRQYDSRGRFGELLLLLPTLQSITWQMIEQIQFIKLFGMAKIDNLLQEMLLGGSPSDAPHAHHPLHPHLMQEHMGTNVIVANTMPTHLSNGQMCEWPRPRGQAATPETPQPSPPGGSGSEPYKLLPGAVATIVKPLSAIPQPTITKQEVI
# Assay: protein-binding microarray; COS-7 nuclear extract on double-stranded Agilent 4x180k PBM; binding buffer, salt, pH and temperature not given in the material; high values mean tight binding
# Conditions: chain copies: 2; label: 3' end of strand 1 on the slide; dsDNA, one strand shown
# Procedure, shortened: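 The binding signal is Agilent software's gProcessedSignal after background correction and normalization. Arrays were a custom Agilent SurePrint G3 4x180k design of double-stranded ~60-nt oligonucleotides with ~44,000 test sequences in quadruplicate, probed with nuclear extracts of COS-7 cells transiently expressing a human HNF4α isoform. Scans were made at 2-µm resolution on an Agilent G2565CA scanner.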
row,Sequence,binding signal [log2 normalized intensity]
1,ATATCTATATGTTTACATATCACTGTACTCGCCTAGGGAGATTAGAGTATCGGTCGA,2.08
2,TCTTCAGGCTGGGGCCCCATCGACCTTTGCGCCTAGGGAGATTAGAGTATCGGTCGA,6.79
3,GGATTTTTTCTTGGACTTTGGTCATCCTTTGCCTAGGGAGATTAGAGTATCGGTCGA,6.83
4,TTGAAGTGACTAAATGAGAAGAAATGATGGGCCTAGGGAGATTAGAGTATCGGTCGA,1.69
5,GGCCTTGGGCCACCTGAGACAGTTTATGCCGCCTAGGGAGATTAGAGTATCGGTCGA,-0.994
6,TCTGCCTTTTATCTATTTGTCGCCTCTGACGCCTAGGGAGATTAGAGTATCGGTCGA,0.141
7,GATTGGACTTTGGCCTGTGAATCCACATTCGCCTAGGGAGATTAGAGTATCGGTCGA,5.98
8,TTGGACTTTGTACATTCCAAATACGATAATGCCTAGGGAGATTAGAGTATCGGTCGA,5.36
9,ACCCCAAAACCCCCAAAGGTGAGTAGGGCCGCCTAGGGAGATTAGAGTATCGGTCGA,2.67
10,CTTGTCTTATCAGCAGGGTCTTTTTGACCTGCCTAGGGAGATTAGAGTATCGGTCGA,4.38
11,GTGGCTACCTGTGCAGATATTTAACCTTTGGCCTAGGGAGATTAGAGTATCGGTCGA,4.11
12,TTCCACTGACTTGCAACCTTTGCCCTGTTGGCCTAGGGAGATTAGAGTATCGGTCGA,6.31
13,TCAGAGATCAAGATACAGGTCAGACCCTGGGCCTAGGGAGATTAGAGTATCGGTCGA,0.993
14,CATGGACTTTGAACCAAGATATGCTAACATGCCTAGGGAGATTAGAGTATCGGTCGA,4.81
15,TATCTGGTTCAAAGGTCATTTCTGCTTGCAGCCTAGGGAGATTAGAGTATCGGTCGA,5.75
16,TGTTTTTTGCCCTTTGTACCCACACACACCGCCTAGGGAGATTAGAGTATCGGTCGA,6.48
17,ATTTGACCCTTGGCCAGGTGCAGTGGCTCAGCCTAGGGAGATTAGAGTATCGGTCGA,2.99
18,GTCTGACCAACCTGTCCAAAGGTCATCTGTGCCTAGGGAGATTAGAGTATCGGTCGA,7.04
19,GAGCAGCACTTTTGGAGTTTGACCTGGAGCGCCTAGGGAGATTAGAGTATCGGTCGA,5.38

row,Sequence,binding signal [log2 normalized intensity]
1,ACACAGGACTTGATCCAGGGCAAAGGTCATGCCTAGGGAGATTAGAGTATCGGTCGA,7.38
2,CTAGGCAATCCCATGACCTTTGTACTAATGGCCTAGGGAGATTAGAGTATCGGTCGA,7.57
3,AAGGGTCAAGGGTCATTTGTTTTTACAGACGCCTAGGGAGATTAGAGTATCGGTCGA,6.27
4,CTTTGGACTTGAATTATCCTTATGGTCTCTGCCTAGGGAGATTAGAGTATCGGTCGA,0.855
5,ATTTGACAATTTACAGTGTTCAAAGGTAGCGCCTAGGGAGATTAGAGTATCGGTCGA,1.66
6,CACAGCTGGACTTTGGCTGCAAAATTTGAAGCCTAGGGAGATTAGAGTATCGGTCGA,3.04
7,TCCTCAGGGAATTTCTAGGTTTGATCTTTGGCCTAGGGAGATTAGAGTATCGGTCGA,2.95
8,CTCTGCAAACATTTATTTTGTGTGCTAGATGCCTAGGGAGATTAGAGTATCGGTCGA,1.54
9,AGGACTTTGGACCGTCTTGTGGATCCTTGGGCCTAGGGAGATTAGAGTATCGGTCGA,4.73
10,TCATGTTCAATATACAGTTGGTATTTAGTAGCCTAGGGAGATTAGAGTATCGGTCGA,1.83
11,CCTCTCTCTCTCTCTCTCACACACACACACGCCTAGGGAGATTAGAGTATCGGTCGA,2.09
12,ATAGCAAAAGTGACCTTTGCTCCAGTTCCCGCCTAGGGAGATTAGAGTATCGGTCGA,7.8
13,TGCCCCTTCACATATTTTGAAAGAAAGAGAGCCTAGGGAGATTAGAGTATCGGTCGA,1.68
14,CACTGTTGCCCCTTCCAAAGTCCACCTCAAGCCTAGGGAGATTAGAGTATCGGTCGA,4.43
15,GAATGTTGAACCTTTCTTTGTCTTTGCAATGCCTAGGGAGATTAGAGTATCGGTCGA,2.02
16,AACCCTTGCACTGCTGGTTTTTGTCAAAGAGCCTAGGGAGATTAGAGTATCGGTCGA,0.709
17,ATATTAACCTTTGCCCCAGCTGTCACCCAGGCCTAGGGAGATTAGAGTATCGGTCGA,5.03
18,TGCAGTATGCCCCCCCACCCCACACACACAGCCTAGGGAGATTAGAGTATCGGTCGA,6.7
19,GGTGCTGATGTTAACACAAGTTATTACCGTGCCTAGGGAGATTAGAGTATCGGTCGA,1.03

row,Sequence,binding signal [log2 normalized intensity]
1,CCTTGCACTATTGACCCAGTGAAACAACACGCCTAGGGAGATTAGAGTATCGGTCGA,1.65
2,GTTCTATGGGATGACCTTTGAGCAATAGGAGCCTAGGGAGATTAGAGTATCGGTCGA,5.15
3,ATATCCTGACTGCTGACCTTTAAGCCTATAGCCTAGGGAGATTAGAGTATCGGTCGA,3.85
4,CTAATGGAGAGGATGGGGACAAAGGTCAAGGCCTAGGGAGATTAGAGTATCGGTCGA,7.24
5,AGGGCCCTTCACTATTTTCAAAGGTCAACAGCCTAGGGAGATTAGAGTATCGGTCGA,3.49
6,TCAGGCACAGCTCGACCTTTGACCTTCGGCGCCTAGGGAGATTAGAGTATCGGTCGA,10.2
7,GTAAACACAGACTTTGGAATCACAATGATAGCCTAGGGAGATTAGAGTATCGGTCGA,1.97
8,AGGCAGTCTGTTGACCTTTGGCCAAGGGCAGCCTAGGGAGATTAGAGTATCGGTCGA,7.73
9,CCCTTGGAATGTGACCTTAGACCCCTGAATGCCTAGGGAGATTAGAGTATCGGTCGA,5.74
10,AAGTATCTCGGTCAAACCTTTGACCCTTTAGCCTAGGGAGATTAGAGTATCGGTCGA,6.7
11,TATCAGTGTTGACCTCTGGACCTCATCTTCGCCTAGGGAGATTAGAGTATCGGTCGA,5.36
12,ATACTTAGGATTTTTGTGCCTCTTTGGTGAGCCTAGGGAGATTAGAGTATCGGTCGA,1.13
13,AGATTACTTCAAGGCTGGAGTTCACTCCCAGCCTAGGGAGATTAGAGTATCGGTCGA,-0.354
14,ATTTATCAAGATGAACTTTGACCCACCTACGCCTAGGGAGATTAGAGTATCGGTCGA,8.26
15,GTCCAAAGGTCAGCAAGCCTGGAGTTCTGAGCCTAGGGAGATTAGAGTATCGGTCGA,4.22
16,ATTTGAGGGTGACACTGCTCTCTCCAGGGGGCCTAGGGAGATTAGAGTATCGGTCGA,-0.738
17,AGCAGTCCCTTCCCCCCTCCTCATTGAGAGGCCTAGGGAGATTAGAGTATCGGTCGA,4.37
18,TCACAGTGTGGGGCAAATCTGAGGTCAAAGGCCTAGGGAGATTAGAGTATCGGTCGA,2.22
19,ATCCCCTCCTGGACTTTGGTCTCATGGGCCGCCTAGGGAGATTAGAGTATCGGTCGA,6.4
